Laboratory results from PubChem BioAssay.
Calls of active or inactive are those of the source.

Assay: forskolin-driven CRE-LacZ activity in PC12 – cell-based, CRE-LacZ reporter, forskolin-stimulated, primary screen (AID 1146);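 note: PC12 cells with 6xCRE LacZ reporter stimulated by forskolin 10 µM; beta-galactosidase reporter signal reflecting CREB driven transcription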
Details: luminescence, 4.5 h, higher = more signal, called active from +8 up or from −8 down

z-score, inactive:
COCCOC(=O)N1C(=O)[C@@]2(c3cc(C#CCC(C(=O)OC)C(=O)OC)ccc31)[C@H](c1ccccc1OCCO)N1[C@H](c3ccccc3)[C@H](c3ccccc3)OC(=O)[C@H]1[C@@H]2C(=O)N1CCN(c2ncccn2)CC1 1.7
C=CCC(OC(C)=O)[C@@H]1[C@@H](N(Cc2ccc(-c3ccccc3)cc2)C(=O)c2cccc3ccccc23)c2cc(OCCCO)ccc2N1C(=O)c1ccc(-c2ccccc2)cc1 (stereo not given in full) -0.531
O=C(NCCO)C1=C[C@H](Oc2ccccc2I)[C@@H](O)[C@H](N(Cc2ccco2)C(=O)Cc2ccccc2)C1 0.603
C#C[C@H](O[Si](C#Cc1ccc(Oc2ccccc2)cc1)(C(C)C)C(C)C)c1ccccc1 1.7
CC1CC/C=C\[C@H]2OC34C=CCN(Cc5ccccc5)C(=O)[C@H]3N(CCCO)C(=O)[C@@H]4C2C(=O)O1 (stereo not given in full) 0.776
CCOC(=O)C[C@H]1[C@H](OC(=O)c2ccc(C(=O)c3ccccc3)cc2)[C@@H](NC(=O)c2ccccc2)c2cc(OCCCO)ccc2N1C(=O)Cc1ccc(OC)cc1 0.0836
CC(C)CNC(=O)[C@@]1(Cc2ccccc2I)c2ccccc2C(=O)N(C2CCCCC2)[C@H]1c1ccc(CO)cc1 -0.0769
Cc1ccc(S[C@]2(C(=O)NCCCN(C)C)CC(=O)N(Cc3ccccc3C(F)(F)F)[C@@H]2c2ccc(CO)cc2)cc1 0.358
C=CC[C@]1(C(=O)NCCCOC)N=C(c2ccc(OCCCO)cc2)O[C@H]1c1ccccc1CN=[N+]=[N-] -1.41
Cc1ccc(S[C@]2(C(=O)NCCCN(C)C)CC(=O)N(Cc3cc(C(F)(F)F)cc(C(F)(F)F)c3)[C@@H]2c2ccc(CO)cc2)cc1 1.19
CCCC[C@H]1OB(O)C[C@H]2C1=C(COC)Cn1c(=O)n(-c3ccccc3)c(=O)n12 0.124
COc1ccc(/C=C/C=O)cc1 0.561
NC(=O)NCC#Cc1ccc2c(c1)[C@]1(C(=O)N2)[C@H](c2ccccc2OCCO)N2[C@H](c3ccccc3)[C@H](c3ccccc3)OC(=O)[C@H]2[C@@H]1C(=O)Nc1nc2ccccc2s1 0.335
C=CCC(OC(C)=O)[C@@H]1[C@@H](N(Cc2ccc(-c3ccccc3)cc2)C(=O)c2ccc(-c3ccccc3)cc2)c2cc(OCCCO)ccc2N1C(=O)Cc1ccc2ccccc2c1 (stereo not given in full) 0.411
Cc1ccc(N2C(=O)c3ccccc3[C@@H](C(=O)NC3CC3)[C@@H]2c2ccc(CO)cc2)nc1 0.986
COCCCNC(=O)[C@@]1(C)c2ccccc2C(=O)N(C(C)C)[C@H]1c1ccc(CO)cc1 0.174
COC(=O)[C@@]1(Cc2ccc(OC)cc2)[C@@H]2C(=CC(=O)[C@H]2CC(=O)C(=O)N2CCCC2)CN1C(=O)c1ccccc1 0.0528
C=C(COC)/C(=C/C[C@@H](OC(=O)c1ccncc1)c1ccc(CO)o1)c1cc(C(=O)OC)ccc1OC 1.31
NC(=O)NCC#Cc1ccc2c(c1)[C@]1(C(=O)N2)[C@H](C(=O)Nc2nc3ccccc3s2)[C@H]2C(=O)O[C@H](c3ccccc3)[C@H](c3ccccc3)N2[C@@H]1c1ccccc1OCCO -0.327
COc1ccc(C(=O)Nc2ccc(CN3C(=O)[C@]4(O[C@H](CCO)[C@@H]([Si](C)(C)c5ccc(OC)cc5)[C@@H]4C)c4ccccc43)cc2)cc1 -1.89
COc1cc2c(cc1OC)CN(C(=O)[C@@H]1[C@H]3C(=O)O[C@H](c4ccccc4)[C@H](c4ccccc4)N3[C@H](c3ccc(O)cc3)[C@@]13C(=O)Nc1ccccc13)CC2 -0.0307
[N-]=[N+]=Nc1ccccc1[C@@H]1OC(c2ccc(OCCCO)cc2)=N[C@]1(CCS(=O)(=O)c1ccccc1)C(N)=O -1.09
COC(=O)[C@@]1(Cc2ccc(F)cc2)[C@H]2c3cc(C(=O)N4CCCC4)n(CCCNc4ncc(C(F)(F)F)cc4Cl)c3C[C@H]2CN1C(=O)c1ccccc1 -0.152
[N-]=[N+]=Nc1ccccc1[C@@H]1OC(c2ccc(OCCCO)cc2)=N[C@]1(Cc1ccccc1)C(=O)N1CCOCC1 -1.42
C=CCC(OC(C)=O)[C@@H]1[C@@H](N(Cc2ccc(-c3ccccc3)cc2)C(=O)Cc2ccc(OC)cc2)c2cc(OCCCO)ccc2N1C(=O)Cc1ccc2ccccc2c1 (stereo not given in full) 0.358
